About 83,000 compounds went through this panel and 20% of them were active in at least one assay; those are over-represented in the sample as a whole.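 Testing used 96-well plates and a 48-hour single-concentration exposure. Example: -40 means 40% of the starting cells died.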 Values without a mark were called inactive. The source made the active and inactive calls. Rule for the calls: active = growth percent below 10; inactive = the rest.
test system: NCI-H522 lung; experiment: NCI-60 one-dose screen, 48 h (100 = growth as untreated, 0 = no growth, -100 = all killed); details: 10 µM unless noted

Compound | growth
NC(N)=N/N=C(/c1ccccc1)c1ccc(Cl)cc1 | 59.5%
O=C(Nc1nc(-c2ccc(Cl)cc2)cs1)c1cc(O)c(O)c(O)c1 | -34.9% (active)
CC(=O)Oc1ccc(C2OC(c3ccc4ccccc4c3OC(C)=O)=NN2C(C)=O)c(OC(C)=O)c1 (centres undefined) | 4.49% (active)
Fc1ccc(-c2nnc(-c3c(-c4ccc(F)cc4)nc4ncccn34)o2)cc1 | 89.1%
COc1ccc(/C=C(\C#N)c2ccccc2)cc1 | 90.1%
C=C(C)[C@H]1CC/C(C)=C/CC[C@]2(C)O[C@H]2CC/C(C=O)=C\C1O (some centres undefined) | 113%
O=c1ccn(C2OC(CO)C(O)C2F)c(=O)[nH]1 (centres undefined) | 109%
COc1cccc(-c2nnc(N)o2)c1 | 96.8%
O=c1cc(-c2cccnc2)oc2c1ccc1ccccc12 | 62%
COc1ccc(-c2cn(-c3ccccc3)c(-c3ccccc3)n2)cc1OC | 75.4%
COc1cc(Oc2cc(-c3cccnc3)ccc2NC(=O)Nc2ccc(F)cc2F)cc(OC)c1OC | 94.8%
ClC1=C(Cl)C(Cl)=C(Cl)C1=C/C=C/c1ccccc1 | -52.4% (active)
CNc1ccc(CSc2ccc(Cl)cc2)cc1 | 75.6%
C/C(=C\CCc1ccoc1)CC/C=C(\C)CCCN1CCC(CO)CC1 | 54.6%
Oc1ccc(Cc2ccc(O)c(C3CC(c4ccc(Cl)cc4)=NN3)c2)cc1C1CC(c2ccc(Cl)cc2)=NN1 (centres undefined) | -6.56% (active)
CSc1nc2c(c(=O)n1C)C(c1ccccc1)C1=C(N2)/C(=C/c2ccccc2)CCC1 (centres undefined) | 24.5%
CCCc1nn(C)c2c(=O)[nH]c(-c3cc(S(=O)(=O)N4CCN(C)CC4)ccc3OCC)nc12 | 88.9%
O=C(/C(=N/O)S(=O)(=O)c1ccccc1)c1cccs1 | 143%
Cc1ccccc1-c1cc(Cc2ccccc2O)c(=O)[nH]n1 | 93.3%

Compound | growth
O=C(CSc1nc2c(n1Nc1ccccc1)-c1ccccc1SC2)Nc1nc(-c2ccc(Cl)cc2)cs1 | 65.2%
CCOc1cc(C(C)(C)C)ccc1C1=N[C@H](c2ccc(Cl)cc2)[C@H](c2ccc(Cl)cc2)N1C(=O)N1CCN(CC#Cc2cccc3c2CN([C@@H]2CCC(=O)NC2=O)C3=O)CC1 | 39.3%
Nc1ccc(S(=O)(=O)Nc2ncccn2)cc1 | 106%
CC(=O)n1c2ccccc2c2ccccc21 | 108%
O=C1C(Cl)=C(N=Nc2c(Cl)c(O)c3ccccc3c2O)C(=O)c2ccccc21 | 72.7%
NC(N)=NN=c1c(=O)c2ccccc2c1=O | 80.8%
O=C(Nc1ccccc1Cl)c1cnc2ccc(C3CCNCC3)cn12 | 2.54% (active)
CC12CCC3C(CCC4CC(=O)/C(=C\O)CC43C)C1CCC(=O)O2 (centres undefined) | 108%
Oc1[nH]c2ccc(Cl)cc2c1/C=c1/ccc2c(c1)N=C(c1ccc(C(F)(F)F)cc1)N=2 | 45.7%
O=C(c1ccccc1)c1ccccc1Cl | 92.4%
N#Cc1c(N2CCOCC2)nc2sc3cc(Cl)ccc3n2c1=N | 93.7%
O=C1CCCN1C1CCN(Cc2cc3ccccc3[nH]c2=O)c2ccccc21 (centres undefined) | 63%
CN(C)c1ccc(/C=C(\C#N)c2nc3ccccc3c(=O)[nH]2)cc1 | 84.2%
CCn1c2ccccc2c2ccc(C(C)=O)cc21 | 96.6%
Clc1cccc(Cc2cn3cc(-c4ccccc4)nc3s2)c1 | 45.9%
COc1cc(C2NC(c3ccc(Cl)cc3)C(C)C(=NC(=O)c3cnccn3)C2C)cc(OC)c1OC (centres undefined) | 85.4%
COc1ccc(C2=NN(C(=O)c3cc(OC)c(OC)c(OC)c3)C(c3ccc(C#N)cc3)C2)cc1OC (centres undefined) | -16% (active)
CCc1[nH]nc(-c2ccc(OC)cc2)c1-c1ccccc1OCCN(CC)CC | 114%

test system: A549/ATCC NSCLC; experiment: as above; details: 10 µM unless noted

Compound | growth
NC(N)=N/N=C(/c1ccccc1)c1ccc(Cl)cc1 | 68.3%
O=C(Nc1nc(-c2ccc(Cl)cc2)cs1)c1cc(O)c(O)c(O)c1 | 25.2%
CC(=O)Oc1ccc(C2OC(c3ccc4ccccc4c3OC(C)=O)=NN2C(C)=O)c(OC(C)=O)c1 (centres undefined) | 6.76% (active)
Fc1ccc(-c2nnc(-c3c(-c4ccc(F)cc4)nc4ncccn34)o2)cc1 | 96%
COc1ccc(/C=C(\C#N)c2ccccc2)cc1 | 81.8%
C=C(C)[C@H]1CC/C(C)=C/CC[C@]2(C)O[C@H]2CC/C(C=O)=C\C1O (some centres undefined) | 108%
O=c1ccn(C2OC(CO)C(O)C2F)c(=O)[nH]1 (centres undefined) | 109%
COc1cccc(-c2nnc(N)o2)c1 | 102%
O=c1cc(-c2cccnc2)oc2c1ccc1ccccc12 | 65.6%
COc1ccc(-c2cn(-c3ccccc3)c(-c3ccccc3)n2)cc1OC | 85.8%
COc1cc(Oc2cc(-c3cccnc3)ccc2NC(=O)Nc2ccc(F)cc2F)cc(OC)c1OC | 94.6%
ClC1=C(Cl)C(Cl)=C(Cl)C1=C/C=C/c1ccccc1 | -58% (active)
CNc1ccc(CSc2ccc(Cl)cc2)cc1 | 93.6%
C/C(=C\CCc1ccoc1)CC/C=C(\C)CCCN1CCC(CO)CC1 | 65.9%
Oc1ccc(Cc2ccc(O)c(C3CC(c4ccc(Cl)cc4)=NN3)c2)cc1C1CC(c2ccc(Cl)cc2)=NN1 (centres undefined) | 14.7%
CSc1nc2c(c(=O)n1C)C(c1ccccc1)C1=C(N2)/C(=C/c2ccccc2)CCC1 (centres undefined) | 86.2%
CCCc1nn(C)c2c(=O)[nH]c(-c3cc(S(=O)(=O)N4CCN(C)CC4)ccc3OCC)nc12 | 96.2%
O=C(/C(=N/O)S(=O)(=O)c1ccccc1)c1cccs1 | 106%
Cc1ccccc1-c1cc(Cc2ccccc2O)c(=O)[nH]n1 | 107%

Compound | growth
O=C(CSc1nc2c(n1Nc1ccccc1)-c1ccccc1SC2)Nc1nc(-c2ccc(Cl)cc2)cs1 | 25.7%
CCOc1cc(C(C)(C)C)ccc1C1=N[C@H](c2ccc(Cl)cc2)[C@H](c2ccc(Cl)cc2)N1C(=O)N1CCN(CC#Cc2cccc3c2CN([C@@H]2CCC(=O)NC2=O)C3=O)CC1 | 24.8%
Nc1ccc(S(=O)(=O)Nc2ncccn2)cc1 | 100%
CC(=O)n1c2ccccc2c2ccccc21 | 107%
O=C1C(Cl)=C(N=Nc2c(Cl)c(O)c3ccccc3c2O)C(=O)c2ccccc21 | 51.9%
NC(N)=NN=c1c(=O)c2ccccc2c1=O | 95.1%
O=C(Nc1ccccc1Cl)c1cnc2ccc(C3CCNCC3)cn12 | 66.7%
CC12CCC3C(CCC4CC(=O)/C(=C\O)CC43C)C1CCC(=O)O2 (centres undefined) | 106%
Oc1[nH]c2ccc(Cl)cc2c1/C=c1/ccc2c(c1)N=C(c1ccc(C(F)(F)F)cc1)N=2 | 70.5%
O=C(c1ccccc1)c1ccccc1Cl | 98.9%
N#Cc1c(N2CCOCC2)nc2sc3cc(Cl)ccc3n2c1=N | 102%
O=C1CCCN1C1CCN(Cc2cc3ccccc3[nH]c2=O)c2ccccc21 (centres undefined) | 98.8%
CN(C)c1ccc(/C=C(\C#N)c2nc3ccccc3c(=O)[nH]2)cc1 | 99.5%
CCn1c2ccccc2c2ccc(C(C)=O)cc21 | 103%
Clc1cccc(Cc2cn3cc(-c4ccccc4)nc3s2)c1 | 37.5%
COc1cc(C2NC(c3ccc(Cl)cc3)C(C)C(=NC(=O)c3cnccn3)C2C)cc(OC)c1OC (centres undefined) | 98.8%
COc1ccc(C2=NN(C(=O)c3cc(OC)c(OC)c(OC)c3)C(c3ccc(C#N)cc3)C2)cc1OC (centres undefined) | 22%
CCc1[nH]nc(-c2ccc(OC)cc2)c1-c1ccccc1OCCN(CC)CC | 93.2%

From PubChem BioAssay (NCI)
